Experimental findings from PubChem BioAssay are described below.

Assay [1] addresses Cell division control protein 42 homolog (Homo sapiens) (UniProt P60953). The assay is described as follows: activated mutant Cdc42 GTP-binding inhibitors, dose response, biochemical, multiplex bead flow cytometry, Bodipy-FL-GTP (AID 1333;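 active = fitted half-maximal concentration within the tested dose range, moderate curve steepness, a statistically real signal drop, and little compound fluorescence or tag-binding interference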).
Assay [2] has the same target. As to the kind of experiment: wildtype Cdc42 GTP-binding inhibitors, dose response, biochemical, multiplex bead flow cytometry, Bodipy-FL-GTP (AID 1334;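 active = fitted half-maximal concentration within the tested range, moderate curve steepness, significant signal drop, and little compound fluorescence or bead-linkage interference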). The settings on record: bead-based flow cytometry, Bodipy-FL-GTP binding to GST-Cdc42; at 100 µM (top of the series) unless noted. Background: In flow cytometry, cells or beads pass a laser one at a time.
The subject of assay [3] is Ras-related protein Rab-7a (dog), GTP binding. The assay is described as follows: Rab7 GTP binding inhibitors, potency, dose response, biochemical, wildtype, multiplex bead flow cytometry (AID 1336).
Assay [4] has as its target Ras-related C3 botulinum toxin substrate 1 (Homo sapiens) (UniProt P63000). The assay is described as follows: wildtype Rac1 GTP binding inhibitors, dose response, biochemical, multiplex bead flow cytometry (AID 1340;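 active = dose curve with midpoint inside tested range, moderate steepness, plateau gap beyond fit error, low compound glow and bead-link interference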). The note with it: GST-Rac1 beads, Bodipy-FL-GTP binding; at 100 µM (top of the series) unless noted.
The target of assay [5] is GTPase HRas (Homo sapiens) (UniProt P01112). As to the kind of experiment: activated Ras mutant GTP binding inhibitors, dose response, biochemical, multiplex bead flow cytometry (AID 1341;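 active = dose-response curve with midpoint inside the tested range, moderate steepness, significant amplitude and little compound fluorescence or bead-attachment interference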;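 also: GST-tagged constitutively activated Ras mutant immobilized on beads and multiplexed with other GTPases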).
Assay [6] shares this target. As to the kind of experiment: inhibitors of GTP binding to wildtype Ras, dose response, biochemical, multiplex bead flow cytometry (AID 1335;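 active = fitted half-maximal concentration within 10 nM to 100 µM, steepness 0.5 to 2, significant signal drop, low assay interference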). The settings on record: bead-based flow cytometry, Bodipy-GTP binding to GST-Ras; at 100 µM (top of the series) unless noted.
Assay [7] is described as follows: RPL19A-GFP modulators, yeast TOR pathway, confirmation, cell-based, S. cerevisiae, flow cytometry, cherry picks, mother/daughter gates (AID 2270;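 active = GFP response below 50% of the DMSO control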). The note with it: S. cerevisiae RPL19A-GFP strain, 3 h, at 10 µM, stronger effect = lower value, 100 = same GFP as DMSO wells.
Assay [8] is described as follows: LAP4-GFP expression modulators in yeast, confirmation, cell-based, cherry picks, flow cytometry, mother/daughter gates (AID 2271;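 active = GFP response above 150% of the DMSO control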;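 also: ratio of sample to DMSO plate mean so 100% equals DMSO level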). The note with it: S. cerevisiae LAP4-GFP strain, 3 h, at 10 µM, stronger effect = higher value, 100 means same as DMSO control.
The nature of assay [9]: modulators of MEP2-GFP levels in yeast, confirmation, S. cerevisiae, flow cytometry GFP, cherry picks (AID 2272;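 active = GFP response above 150% of the DMSO control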;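 also: ratio of well signal to plate DMSO mean so 100% equals DMSO level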). The note with it: S. cerevisiae MEP2-GFP strain, 3 h, at 10 µM, stronger effect = higher value.
Assay [10] in a line: AGP1-GFP expression modulators, hit retest, confirmation, cell-based, flow cytometry, S. cerevisiae, cherry picks (AID 2273;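 active = GFP response above 150% of the DMSO level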;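 also: median GFP channel fluorescence over the whole cell population gate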). The note with it: S. cerevisiae AGP1-GFP strain, 3 h, at 10 µM.
Assay [11] can be described thus: modulators of CIT2-GFP expression in yeast, confirmation, S. cerevisiae, GFP fusion, cherry picks, mother/daughter gates (AID 2274;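 active = GFP response above 150% of the DMSO level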). The note with it: S. cerevisiae CIT2-GFP strain, flow cytometry, 3 h, at 10 µM, stronger effect = higher value.
Setting [12] is: measured here: daughter cell gate.
Where [13] appears, read: measured here: mother cell gate.

Structures are written as SMILES. For some of these results: Potency and affinity values are given separately. The source made the active and inactive calls. Unless noted, no rule for the calls is given here.

Sequence of GTPase HRas (Homo sapiens) (P01112 whole entry, looked up): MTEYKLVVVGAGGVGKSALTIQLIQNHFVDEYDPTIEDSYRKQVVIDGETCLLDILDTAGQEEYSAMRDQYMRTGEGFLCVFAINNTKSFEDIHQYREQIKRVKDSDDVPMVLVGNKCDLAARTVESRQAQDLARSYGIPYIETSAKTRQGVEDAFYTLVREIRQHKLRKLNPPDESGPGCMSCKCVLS
Sequence of Cell division control protein 42 homolog (Homo sapiens) (P60953 whole entry, looked up): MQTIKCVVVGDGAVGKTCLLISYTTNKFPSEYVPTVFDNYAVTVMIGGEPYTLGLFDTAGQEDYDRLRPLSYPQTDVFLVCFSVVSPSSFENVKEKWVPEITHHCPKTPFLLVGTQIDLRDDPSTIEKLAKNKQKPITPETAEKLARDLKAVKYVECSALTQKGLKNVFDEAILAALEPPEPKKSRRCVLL

As to `CCN1C(c2ccccc2)=C(c2ccccc2)S/C1=C/C=C1\SC(=S)N(C)C1=O`, the molecule was called inactive in [1], in assay [3] and in assay [5]. In addition, the fluorescence, percent of control (lower = inhibition) in assay [2] is 41.8%. In assay [4], this molecule returned a GTP binding signal, raw median fluorescence (lower = inhibition) (MCF (arbitrary fluorescence units)) of 167.

As to `NC(N)=NS(=O)(=O)c1ccc(NC(=S)NC(=O)c2ccc3c(c2)OCO3)cc1`, the outcome in [1], in [3] and in assay [5] was inactive. The molecule also returned a fluorescence, percent of control (lower = inhibition) in assay [2] of 44.3%. Besides, in assay [6], the GTP binding, percent of control was determined as 97.7%.

Regarding `O=C(O)c1ccccc1NCc1ccccc1Cl`, the molecule was classed as inactive in assay [1], in [3] and in assay [5]. Besides, the fluorescence, percent of control (lower = inhibition) in assay [2] amounted to 65.3%. Besides, the GTP binding, percent of control in assay [6] is 88.6%.

`CCCS(=O)(=O)c1nnnn1-c1cccc(OC)c1`: the molecule was called inactive in assay [1], in assay [3] and in assay [5]. In addition, the GTP binding, percent of control in assay [6] came out at 71.2%. Besides, the GTP binding signal, raw median fluorescence (lower = inhibition) (MCF (arbitrary fluorescence units)) in [4] was found to be 230. Also, the GFP response vs DMSO was 87.7% (inactive) in [7], 84.6% in assay [7] (setting [12]), 83.9% in [7] (setting [13]) and 119% (inactive) in assay [9]. In addition, the GFP response relative to DMSO is 176% (active) in [8], 154% in assay [8] (measured here: daughter cell gate response) and 178% in assay [8] (measured here: mother cell gate response). Further, the GFP response, % of DMSO was 106% (inactive) in assay [10], 74.8% (inactive) in assay [11], 74.6% in assay [11] (setting [12]) and 65.8% in [11] (setting [13]).

Take `CCOC(=O)CN(C(=O)CSc1nnc2c(n1)[nH]c1ccc(OC)cc12)c1ccc(F)cc1`: the molecule was called inactive in assay [1], in [3] and in assay [5]. The molecule further gave a fluorescence, percent of control (lower = inhibition) in assay [2] of 47.9%. Further, the GTP binding, percent of control in assay [6] amounted to 58.9%.

`Cc1ccc(C)c(OCCn2cc(C(=O)O)c3ccccc32)c1` came in with a fluorescence, percent of control (lower = inhibition) in assay [2] of 47.5%. This molecule yielded a GTP binding, percent of control in assay [6] of 91.6%. For the same molecule, the result in [3] and in assay [5] was inactive. The GTP binding signal, raw median fluorescence (lower = inhibition) (MCF (arbitrary fluorescence units)) in assay [4] stood at 304.

Molecule `Cc1ccc(-n2c(-c3cnccn3)n[nH]c2=S)c(Br)c1` showed a fluorescence, percent of control (lower = inhibition) in assay [2] of 23.2%. The molecule also returned a GTP binding, percent of control in [6] of 60.1%. The molecule was called inactive in [3] and in [5]. In [4], this molecule displayed a GTP binding signal, raw median fluorescence (lower = inhibition) (MCF (arbitrary fluorescence units)) of 190.

For `CCOC(=O)c1nc(Nc2ccc(C(C)=O)cc2)c2ccccc2n1`, the call in assay [1], in assay [3] and in assay [5] was inactive. Further, in assay [2], the fluorescence, percent of control (lower = inhibition) was 36%. For the same molecule, in assay [6], the GTP binding, percent of control amounted to 80.4%.

For the molecule `O=C(NC1CCCCC1)c1cc([N+](=O)[O-])[nH]n1`, the molecule was called inactive in [1], in [3] and in assay [5]. Further, in [2], the fluorescence, percent of control (lower = inhibition) came to 37.3%. The molecule also yielded a GTP binding, percent of control in assay [6] of 80.1%.

As for `CCn1cc(C=C2C(=O)c3ccccc3C2=O)c2ccccc21`, the result in assay [1], in assay [3] and in [5] was inactive. The molecule also displayed a fluorescence, percent of control (lower = inhibition) in [2] of 40.2%. Also, the GTP binding signal, raw median fluorescence (lower = inhibition) (MCF (arbitrary fluorescence units)) in [4] came to 161.

For the molecule `S=C(Nc1ccc(Oc2ccccc2)cc1)NC1CCCCC1`, the molecule was called inactive in [1], in [3] and in assay [5]. Further, the GTP binding, percent of control in [6] stood at 62.2%. In addition, in [4], the GTP binding signal, raw median fluorescence (lower = inhibition) (MCF (arbitrary fluorescence units)) came out at 205.

As for `CCC(C(=O)NC1CCCC1)N(C(=O)Cn1nnc(-c2ccc(C)o2)n1)c1cnc2ccccc2c1` (stereo unspecified), the call in assay [1], in [3] and in assay [5] was inactive. This molecule also returned a GTP binding, percent of control in assay [6] of 60.1%. The molecule further gave a GTP binding signal, raw median fluorescence (lower = inhibition) (MCF (arbitrary fluorescence units)) in [4] of 194.

Turning to `COc1ccc(Cl)cc1NCc1sc(C(=O)O)cc1C`, the molecule was called inactive in assay [1], in assay [3] and in assay [5]. Moreover, the fluorescence, percent of control (lower = inhibition) in assay [2] was 62.5%. In [6], this molecule had a GTP binding, percent of control of 84.3%.
